ALOX12 inh – ALOX12 (human) lipoxygenase inhibition; purified 12hLO, xylenol orange hydroperoxide absorbance; 580,000 tested, 1.1% active; Potency, µM (titrated, usually from 108 µM), actives largely listed as inhibitors; P18054
Target sequence (P18054 whole entry, looked up): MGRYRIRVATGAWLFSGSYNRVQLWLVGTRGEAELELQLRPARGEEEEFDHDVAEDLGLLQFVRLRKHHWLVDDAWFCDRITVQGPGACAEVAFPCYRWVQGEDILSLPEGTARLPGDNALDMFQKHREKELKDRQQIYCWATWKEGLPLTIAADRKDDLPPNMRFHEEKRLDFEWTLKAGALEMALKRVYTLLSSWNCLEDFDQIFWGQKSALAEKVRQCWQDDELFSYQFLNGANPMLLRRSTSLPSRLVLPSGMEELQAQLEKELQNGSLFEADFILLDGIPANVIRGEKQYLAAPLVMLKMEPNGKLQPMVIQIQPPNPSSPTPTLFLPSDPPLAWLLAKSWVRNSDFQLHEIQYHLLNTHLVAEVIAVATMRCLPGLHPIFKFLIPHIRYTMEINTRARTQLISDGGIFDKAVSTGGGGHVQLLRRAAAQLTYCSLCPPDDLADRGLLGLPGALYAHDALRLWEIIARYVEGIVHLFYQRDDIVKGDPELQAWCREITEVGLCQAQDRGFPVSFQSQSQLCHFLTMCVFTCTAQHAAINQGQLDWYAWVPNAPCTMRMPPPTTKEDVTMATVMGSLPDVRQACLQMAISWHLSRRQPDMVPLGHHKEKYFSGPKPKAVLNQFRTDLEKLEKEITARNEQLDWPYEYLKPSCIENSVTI
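Hydroperoxide product was detected by ferrous iron/xylenol orange as the 573 to 405 nm absorbance ratio. Arachidonic acid at 40 uM (final) was turned over for 30 min at room temperature by 150 nM human 12hLO, pH 7.0 Hepes buffer, after 15 min compound preincubation.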
HT1080-NT tox – kills 2HG-producing HT-1080-NT fibrosarcoma cells; HT-1080-NT fibrosarcoma viability, CellTiter-Glo ATP luminescence, 48 h; Potency, µM (top dose mostly 46.1 µM), actives largely listed as cytotoxic; 360,000 tested, 1.6% active; AID 686970;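 also: NT is the 2HG producing partner of a matched IDH1 knockdown line; nearly all actives have a fitted effect of over 55% in size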
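Compounds were tested in concentration-response format on HT-1080-NT cells for 48 hours at 37 degrees C. Cell viability came from CellTiter-Glo luminescence; curves were classified by r2, response magnitude and activity.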
DT40 TDP1 no CPT – qHTS for Inhibitors of human tyrosyl-DNA phosphodiesterase 1 (TDP1): qHTS in cells in absence of CPT; DT40 Tdp1-/- hTDP1 cells, no CPT, ATP luminescence, 48 h; 420,000 tested, 15% active; Potency, µM (highest dose often 46.2 µM), most hits filed as inhibitors; also: nearly all actives have a fitted effect of over 55% in size
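Chicken DT40 Tdp1-/- cells complemented with human TDP1, screened without camptothecin (DMSO vehicle only), 400 cells/well. Compounds pin-transferred, cells incubated at 37 °C for at least 48 hr. Growth read as ATP-dependent luminescence (CellTiter-Glo, 30 min at RT).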
IL1B secr inh – inflammasome signaling inhibition, IL-1 beta readout; activity change, % at 57.5 µM; 360,000 tested, 4.7% active; THP-1 LPS/ATP IL-1B secretion, AlphaLISA, 16 h; active compounds read low; in the data active = activity change below about -50%; inconclusive = mostly about -30% to -49%
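THP-1 cells pretreated 1 hr with compounds (up to 57.5 uM final), then stimulated with LPS (250 ng/mL final) plus ATP (1.25 mM final); secreted IL-1B measured by AlphaLISA after 16 hr, decreased signal indicating inhibition.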
TDP1 cell CPT – DT40-hTDP1 cell growth loss with CPT. chicken DT40 Tdp1-/-;hTDP1 cells + 20 nM CPT, ATP luminescence, 48 h. Potency, µM (highest dose often 46.2 µM), actives largely listed as inhibitors. 420,000 tested, 12% active; also: nearly all actives have a fitted effect of over 55% in size
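Chicken DT40 Tdp1-/- cells complemented with human TDP1, 400 cells/well, exposed to compounds plus 20 nM camptothecin for at least 48 h at 37 C; viability read as ATP content by CellTiter-Glo luminescence.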
HT1080 IDH1KD tx – toxicity to HT-1080 IDH1 knockdown cells (counter line). HT-1080 IDH1 knockdown viability, ATP luminescence, 48 h. Potency, µM (doses to about 46.1 µM), usual class: cytotoxic. 360,000 tested, 2% active
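IDH1KD HT-1080 cells, 750/well, RPMI + 5% FBS; compound pinned after 2 h settling; 48 h, 37 °C; CellTiter-Glo luminescence; % activity normalised to DMSO and no-cell wells; curves fitted, classed by r2 and efficacy.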
Hits are given with their value; [ ] = dose if it differs, or a comment. Shown is part of a subset that was picked to be rich in hits. Unless noted, calls follow the shape of the dose curve; as a rule, active = well fitted curve in the direction sought with a large enough effect; inconclusive = small, poorly fitted or top-dose-only effect, or another doubt; inactive = no such curve, though single readings can be large; an effect the other way counts as inactive or inconclusive.

What do the screens show for `COc1ccc(C)cc1NC(=O)c1ccc2c(c1)N(C)C1CCCN1C2=O` (stereo not drawn)?
ALOX12 inh: inactive

How did Clc1ccc(Oc2cccc(CN3CCN(C4CCNC4)CC3)c2)cc1 (stereo not drawn) do in these assays?
ALOX12 inh: inactive

What do the screens show for `O=C(Nc1ccccc1)c1nn(-c2ccccc2)c(=O)cc1C(F)(F)F`?
ALOX12 inh: inactive; HT1080-NT tox: inactive; DT40 TDP1 no CPT: inactive; IL1B secr inh: inactive; TDP1 cell CPT: inconclusive; HT1080 IDH1KD tx: inactive

Results for COc1ccc(NC(=O)NCc2ccco2)c(OC)c1 ?
ALOX12 inh: inactive; HT1080-NT tox: inactive; DT40 TDP1 no CPT: inconclusive; IL1B secr inh: inactive; TDP1 cell CPT: inconclusive; HT1080 IDH1KD tx: inactive

How did COc1ncnc2sc(-c3ccccc3)cc12 do in these assays?
ALOX12 inh: inactive; HT1080-NT tox: inactive; DT40 TDP1 no CPT: inactive; IL1B secr inh: inactive; TDP1 cell CPT: inactive; HT1080 IDH1KD tx: inactive

How did Cc1ccc(C)c(NC(=O)c2nc3ccccc3nc2Cl)c1 do in these assays?
ALOX12 inh: inactive

Results for Cn1ccc2c(C(=O)NCC3CCC(=O)N3)nc(-c3ccccc3O)cc21 (stereo not drawn) ?
ALOX12 inh: inactive

How did COc1cccc(C(=O)Oc2ccccc2/C=C\C(=O)c2cc3ccccc3o2)c1 do in these assays?
ALOX12 inh: inactive; HT1080-NT tox: 18µM; DT40 TDP1 no CPT: 4.6µM; IL1B secr inh: -95; TDP1 cell CPT: 6.5µM; HT1080 IDH1KD tx: 21µM

Results for Cc1cc(C)n2c(Br)c(CSc3nc4ccccc4s3)nc2n1 ?
ALOX12 inh: inactive; HT1080-NT tox: inactive; DT40 TDP1 no CPT: 18.4µM; IL1B secr inh: inactive; TDP1 cell CPT: inactive; HT1080 IDH1KD tx: inactive

What do the screens show for `O=C(N[C@@H]1CCC(=O)N(CC[C@H](Sc2ccccc2)c2ccccc2)CC1)OCc1ccccc1`?
ALOX12 inh: inactive; HT1080-NT tox: inconclusive; DT40 TDP1 no CPT: 23µM; IL1B secr inh: inconclusive; TDP1 cell CPT: inconclusive; HT1080 IDH1KD tx: inconclusive

How did O=C(Nc1nnc(-c2cccs2)o1)c1cccc(Oc2ccccc2)c1 do in these assays?
ALOX12 inh: inactive; HT1080-NT tox: inconclusive; DT40 TDP1 no CPT: 7.3µM; IL1B secr inh: inactive; TDP1 cell CPT: 10µM; HT1080 IDH1KD tx: inconclusive

How did CCCNc1ncnc2c1c(-c1ccccc1)cn2-c1ccccc1 do in these assays?
ALOX12 inh: inconclusive; DT40 TDP1 no CPT: 23µM; TDP1 cell CPT: 15µM

Results for CCc1ccc(S(=O)(=O)c2nnn3c2nc(NCCC(C)C)c2cc(Cl)ccc23)cc1 ?
ALOX12 inh: inactive; DT40 TDP1 no CPT: 21µM; TDP1 cell CPT: inconclusive

Results for S=c1[nH]nc(COc2ccc(Cl)cc2)n1Cc1ccco1 ?
ALOX12 inh: 39.8µM; HT1080-NT tox: inactive; DT40 TDP1 no CPT: 20.6µM; IL1B secr inh: inactive; TDP1 cell CPT: inactive; HT1080 IDH1KD tx: inactive

How did COCCOC(=O)N1CCCCC1c1cc(C(=O)NCc2ccc(Cl)c(Cl)c2)no1 (stereo not drawn) do in these assays?
ALOX12 inh: inactive; HT1080-NT tox: inactive; DT40 TDP1 no CPT: inconclusive; IL1B secr inh: inactive; TDP1 cell CPT: 15µM; HT1080 IDH1KD tx: inactive

Results for O=C(C1=C(OC(=O)c2ccco2)c2ccccc2S(=O)(=O)N1Cc1ccccc1)c1ccccc1 ?
ALOX12 inh: inactive

What do the screens show for `O=C(c1cccs1)N1CCN(C(=O)c2cccs2)C1=S`?
ALOX12 inh: inconclusive; HT1080-NT tox: inconclusive; DT40 TDP1 no CPT: 5.8µM; IL1B secr inh: -95; TDP1 cell CPT: 5.8µM; HT1080 IDH1KD tx: 21µM

What do the screens show for `COc1ccc(C(=O)N2CCOC3(CCN(C(=O)C4CCN(C)CC4)CC3)C2)cc1`?
ALOX12 inh: inactive[6.33 µM]

Results for CCOc1ccc(/C=N/NC(=O)c2c(-c3ccccc3)noc2C)cc1 ?
ALOX12 inh: inactive; HT1080-NT tox: inactive; DT40 TDP1 no CPT: inactive; IL1B secr inh: inactive; TDP1 cell CPT: inactive; HT1080 IDH1KD tx: inactive

What do the screens show for `Cc1ccc(C2CCN(C(=O)Nc3ccc(Cl)c(Cl)c3)C2)cc1` (stereo not drawn)?
ALOX12 inh: inactive; DT40 TDP1 no CPT: 26µM; TDP1 cell CPT: inconclusive

How did Cn1c(=O)n(Cc2ccccc2)c(=O)c2c1[nH]c(=O)n2C do in these assays?
ALOX12 inh: inactive

What do the screens show for `COc1ccc(-c2csc(NC(=O)Nc3ccccc3)n2)cc1`?
ALOX12 inh: inconclusive; HT1080-NT tox: inactive; DT40 TDP1 no CPT: inactive; IL1B secr inh: inactive; TDP1 cell CPT: inactive; HT1080 IDH1KD tx: inactive

Results for C=C(C(=O)c1ccccc1)C(c1ccccc1)C(C)C(=O)c1ccccc1 (stereo not drawn) ?
ALOX12 inh: inactive; HT1080-NT tox: inconclusive; DT40 TDP1 no CPT: inconclusive; IL1B secr inh: -97; TDP1 cell CPT: inconclusive; HT1080 IDH1KD tx: inconclusive

How did COc1ccc(-c2cc(-c3ccccc3)c(C#N)c(S(C)=O)n2)cc1 (stereo not drawn) do in these assays?
ALOX12 inh: inactive; HT1080-NT tox: inconclusive; DT40 TDP1 no CPT: 3.26µM; IL1B secr inh: -95.9; TDP1 cell CPT: 3.26µM; HT1080 IDH1KD tx: inconclusive

What do the screens show for `CCCn1cc(C(=O)N2CCC(n3cccc3)CC2)c2ccccc21`?
ALOX12 inh: inactive

Results for O=C(Nc1nccs1)c1ccc(N2CCOCC2)c([N+](=O)[O-])c1 ?
ALOX12 inh: inactive; HT1080-NT tox: inactive; DT40 TDP1 no CPT: 21µM; IL1B secr inh: inactive; TDP1 cell CPT: inconclusive; HT1080 IDH1KD tx: inactive

Results for Nc1nc(SCC(=O)Nc2ccccc2)nc2nc3c(cc12)CCCC3 ?
ALOX12 inh: inactive; HT1080-NT tox: inconclusive; DT40 TDP1 no CPT: 13µM; IL1B secr inh: -52; TDP1 cell CPT: inactive; HT1080 IDH1KD tx: inconclusive

How did COc1ccccc1CNC(=O)CCCCn1c(=O)c2ccccc2n(Cc2ccccc2C)c1=O do in these assays?
ALOX12 inh: inactive; DT40 TDP1 no CPT: 2.9µM; TDP1 cell CPT: 5.8µM

Results for CC(c1nnc(-c2cccs2)o1)N(C)Cc1cccc(F)c1 (stereo not drawn) ?
ALOX12 inh: inactive

How did Cn1c(=O)c2c(nc(NCCCN3CCOCC3)n2Cc2ccccc2)n(C)c1=O do in these assays?
ALOX12 inh: inactive

From PubChem BioAssay
